# According to paper PMC5540273 (PLoS ONE, 2017):
# Tests used:
# Details in all cases: concentration: 1 μM, replicates: in singlicate; n = 1
# CSF1R = test system: CSF1R
# CSK = test system: CSK
# CSNK1A1L = test system: CSNK1A1L
# CSNK1A1 = test system: CSNK1A1
# CSNK1D = test system: CSNK1D
# CSNK1E = test system: CSNK1E
# CSNK1G1 = test system: CSNK1G1
# CSNK1G2 = test system: CSNK1G2
# CSNK1G3 = test system: CSNK1G3
# CSNK2A1 = test system: CSNK2A1
# CSNK2A2 = test system: CSNK2A2
# CTK = test system: T1, CTK
# T1 construct: gene MATK
# DAPK1 = test system: DAPK1
# DAPK2 = test system: DAPK2
# DAPK3 = test system: DAPK3
# DCAMKL1 = test system: T2, DCAMKL1
# T2 construct: gene DCLK1
# DCAMKL2 = test system: T3, DCAMKL2
# T3 construct: gene DCLK2
# DCAMKL3 = test system: T4, DCAMKL3
# T4 construct: gene DCLK3
# DDR1 = test system: DDR1
# DDR2 = test system: DDR2
# 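Further: KINOMEscan kinase panel screen.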
Compound,%Inh (CSF1R) [%],%Inh (CSK) [%],%Inh (CSNK1A1L) [%],%Inh (CSNK1A1) [%],%Inh (CSNK1D) [%],%Inh (CSNK1E) [%],%Inh (CSNK1G1) [%],%Inh (CSNK1G2) [%],%Inh (CSNK1G3) [%],%Inh (CSNK2A1) [%],%Inh (CSNK2A2) [%],%Inh (CTK) [%],%Inh (DAPK1) [%],%Inh (DAPK2) [%],%Inh (DAPK3) [%],%Inh (DCAMKL1) [%],%Inh (DCAMKL2) [%],%Inh (DCAMKL3) [%],%Inh (DDR1) [%],%Inh (DDR2) [%]
O=C(Nc1ccc2c(c1)OCO2)NC1CCN(c2ccnc(NCc3ccc(F)cc3)n2)CC1 [GSK1379859],0,0,15,0,0,36,0,0,20,0,22,0,22,0,0,14,0,18,9,0
Cc1cccc(-c2nc(Nc3ccc4c(cnn4C)c3)c3ccccc3n2)n1 [GW876731],29,2,0,0,50,37,18,10,0,0,0,4,0,0,14,0,11,0,3,1
COc1cccc(C2=C(N(C)c3ccccc3)C(=O)NC2=O)c1 [SB-334865],4,0,1,0,15,2,1,0,2,0,3,0,6,0,14,18,0,16,0,22
COc1cc(Nc2nccc(N3CCC(NC(=O)C4COc5ccccc5O4)C3)n2)cc(OC)c1OC (centres unmarked) [GSK1379761],20,0,0,0,0,0,3,0,2,0,0,0,0,20,11,0,0,0,1,61
Cc1nc(N(C)[C@H]2CN(C(=O)CC#N)CC[C@H]2C)c2cc[nH]c2n1,13,0,3,0,0,0,5,0,0,0,6,19,0,13,0,6,0,63,28,2
CCC(=O)c1c(-c2ccccc2)c2cc(Cl)ccc2c(=O)n1Cc1cc(S(C)(=O)=O)n(CCC(C)(C)O)n1,16,0,0,31,8,0,21,15,0,17,22,0,16,3,0,15,22,21,14,0
Cc1nnc(-c2ccc(C)c(-c3ccc(C(=O)O)cc3)c2)o1 [GW608005],0,0,0,0,0,8,7,0,9,21,8,0,0,0,0,0,0,0,7,1
COC(=O)c1c(-c2ccccc2)c2cc(Br)ccc2c(=O)n1Cc1ccc(S(C)(=O)=O)cc1,16,0,9,30,9,0,7,13,0,0,42,35,0,11,7,24,0,0,29,17
COc1ccc(-c2cc3c(C)nc(N)nc3n([C@H]3CC[C@H](O)CC3)c2=O)cn1,0,0,0,13,0,0,0,0,0,0,0,0,0,0,1,0,0,0,0,0
OCCCNc1nccc(-c2c(-c3cccc(C(F)(F)F)c3)nn3cc(C(F)(F)F)ccc23)n1 [GW630813],0,0,0,0,36,54,0,0,13,0,27,0,0,0,3,40,0,0,15,40
